Source: PubChem
Compounds with a hit are over-represented: about 0.49% of the library has one in this group of screens.
S-ASM inh: Inhibitors of Secretory Acid Sphingomyelinase (S-ASM): qHTS; Potency, µM (series often up to 57.5 µM), without a hit: at the top dose activity change, negative = inhibition, actives largely listed as inhibitors; 340,000 compounds, 0.006% hits; Sphingomyelin phosphodiesterase (Homo sapiens), P17405; placental ASM, HMU-PC fluorogenic substrate, 60 min; also: potency is read from the fitted curve at half-maximal effect
Target sequence (P17405 47-631 limits assumed): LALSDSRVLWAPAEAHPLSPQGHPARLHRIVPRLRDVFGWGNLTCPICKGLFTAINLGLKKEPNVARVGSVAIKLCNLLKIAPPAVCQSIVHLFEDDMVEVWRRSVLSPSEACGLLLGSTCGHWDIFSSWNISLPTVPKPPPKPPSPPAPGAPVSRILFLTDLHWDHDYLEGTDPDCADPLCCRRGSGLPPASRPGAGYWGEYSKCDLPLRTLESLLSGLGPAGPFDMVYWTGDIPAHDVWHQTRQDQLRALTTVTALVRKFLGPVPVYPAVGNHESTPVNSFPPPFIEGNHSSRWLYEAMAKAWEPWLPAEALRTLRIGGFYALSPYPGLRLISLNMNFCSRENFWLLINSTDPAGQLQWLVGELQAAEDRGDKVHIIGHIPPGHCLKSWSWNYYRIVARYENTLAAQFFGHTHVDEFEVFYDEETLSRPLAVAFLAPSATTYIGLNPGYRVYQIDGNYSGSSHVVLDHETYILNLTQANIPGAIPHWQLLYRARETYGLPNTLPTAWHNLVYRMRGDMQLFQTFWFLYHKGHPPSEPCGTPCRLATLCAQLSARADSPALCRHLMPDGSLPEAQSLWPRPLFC
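qHTS format. ASM enzyme prepared from human placenta hydrolyses the fluorogenic substrate HMU-PC0 (9 uM final) over 60 min at 37 °C after a 10 min compound preincubation.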
BCR signal inh: qHTS Assay to Find Inhibitors of Chronic Active B-Cell Receptor Signaling. ABC-DLBCL IkBa-CBG/CBR reporter, luminescence ratio, 4 h. Potency, µM (top dose mostly 46.1 µM), for the others: at the top dose activity change, negative = inhibition, usual class: inhibitors. 340,000 compounds, 0.05% hits. AID 493014, 2011; active = well fitted inhibition curve with a large enough effect in the signal ratio, with a control signal flat, not every such curve was filed as active; inconclusive = small, poorly fitted or top-dose-only effect, or effect the other way, or a change in a side signal; the % refers to the signal ratio;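 also: potency is read from the fitted curve at half-maximal effect; plate controls were basal doxycycline-induced cells for no effect and cells given 10 µM MG132 for full effect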
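Doxycycline induced both beetle luciferases in TMD8 lymphoma cells; IKK-driven degradation limits the IkappaBalpha-fused green signal, while red luminescence normalises for cell number and nonspecific effects. Compounds tested up to 46 uM, 4 hrs.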
CCT modulator: High-Throughput Screening for Modulators of Cytosolic Chaperonin Activity; purified chaperonin ATPase assay, HTRF ADP detection, 30 min; activity change, % (no concentration beside the values), hits read low; 360,000 compounds, 0.3% hits; AID 651819, 2012; in the data active = activity change below about -30%; also: % is scaled to controls: 0 for no effect and ±100 for the full control effect
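Enzyme 40 or 20 nM (batch-dependent) in Tris pH 7.4/KCl/MgCl2/DTT; cpd 76 uM single point; ATP 10 uM; 30 min 37 °C; Transcreener ADP HTRF detection, 30 min RT; ratio 665/615.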
TCR activator: Activators of T cell receptors: qHTS campaign | primary human leukocytes, anti-CD3, IL-2 HTRF, 48 h | Potency, µM (doses to about 9.22 µM), for the others: at the top dose activation of IL-2 secretion, usual class: activators | 330,000 tested, under 10 active | AID 504894, 2011; also: % of control where 0% means no effect
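TCR engagement came from a-CD3 beads alone, with compounds added to primary human leukocytes for 48 hr. Secreted IL-2 bridged europium cryptate- and d2-labelled anti-IL-2 antibodies, giving FRET emission at 665nm after 320nm excitation.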
Tb PFK inh-1: qHTS Assay to Find Inhibitors of T. brucei phosphofructokinase | T. brucei PFK, ADP-Glo luminescence | Potency, µM (series often up to 57.5 µM), without a hit: at the top dose activity, negative = inhibition, most hits filed as inhibitors | ATP-dependent 6-phosphofructokinase (Trypanosoma brucei brucei), O15648 | 330,000 compounds, 0.17% hits;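 also: potency is read from the fitted curve at half-maximal effect; 0% = uninhibited 1x PFK enzyme wells and -100% = no-enzyme wells; nearly all actives have a fitted effect of over 60% in size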
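Compounds were pin-transferred as a titration series up to 57 uM into substrate buffer (0.5 mM F6P, 0.1 mM ATP, pH 8.0), then 1.25 nM PFK was added and reactions ran 45 min before ADP-Glo detection.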
Tb PFK KinaseGlo: Tb PFK orthogonal confirmatory assay using ATP depletion (Kinase-Glo Plus) as an alternative measure of Tb PFK activity: Hit Validation; shares compounds with Tb PFK inh-1; Tb PFK enzyme, ATP depletion, Kinase-Glo Plus luminescence; Potency, µM (doses to about 57.5 µM), without a hit: at the highest dose inhibition; 1,100 compounds, 47% hits; calls by dose curve; also: potency is read from the fitted curve at half-maximal effect; nearly all actives have a fitted effect of over 60% in size
Tb PFK inh-2: Inhibitors of T. brucei phosphofructokinase: Hit Validation; purified T. brucei PFK, ADP-Glo luminescence, 45 min; 1,100 compounds, 41% hits; shares compounds with Tb PFK inh-1; Potency, µM (titrated, usually from 57.5 µM), for the others: top-dose activity change, negative = inhibition, most hits filed as inhibitors;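 also: potency is read from the fitted curve at half-maximal effect; plate controls were full PFK enzyme control for no effect and no enzyme control for full effect; nearly all actives have a fitted effect of over 60% in size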
Numbers without * were called inactive; [ ] = remark or other dose. Unless noted, calls follow the shape of the dose curve; as a rule, active = well fitted curve in the direction sought with a large enough effect; inconclusive = small, poorly fitted or top-dose-only effect, or another doubt; inactive = no such curve, though single readings can be large; an effect the other way counts as inactive or inconclusive.

Results for CC(Cc1ccccc1)NC(=O)NC(C)Cc1ccccc1 (stereo not drawn) ?
S-ASM inh: 4%; BCR signal inh: 12%; CCT modulator: 0; TCR activator: -7%; Tb PFK inh-1: 0%

How did NCCc1c[nH]c2ccc(F)cc12 do in these assays?
BCR signal inh: -1%; Tb PFK inh-1: inconclusive; Tb PFK KinaseGlo: inconclusive; Tb PFK inh-2: inconclusive

What do the screens show for `O=C(COC(=O)Cc1ccccc1)Nc1ncc(Cl)cc1Cl`?
S-ASM inh: 2%; BCR signal inh: 13%; CCT modulator: 1; TCR activator: -2%; Tb PFK inh-1: -2%

Results for c1coc(CN2Cc3ccccc3-n3nncc3C2)c1 ?
CCT modulator: 0

How did OCC[n+]1c2ccccc2nc2ccc(N3CCOCC3)cc21 do in these assays?
S-ASM inh: -2%; BCR signal inh: inconclusive; CCT modulator: 1; TCR activator: 4%; Tb PFK inh-1: inconclusive; Tb PFK KinaseGlo: 1%; Tb PFK inh-2: -2%

What do the screens show for `Cc1cccc(NS(=O)(=O)c2ccc(C(=O)N3CCN(c4ccccc4O)CC3)cc2)c1C`?
S-ASM inh: -8%; BCR signal inh: inconclusive; CCT modulator: -1; TCR activator: 3%; Tb PFK inh-1: -1%

How did COCCN(CCOC)C(=O)CCn1c(=O)oc2ccccc21 do in these assays?
S-ASM inh: 2%; BCR signal inh: inconclusive; CCT modulator: 2; TCR activator: 0%[46.1 µM]; Tb PFK inh-1: 2%

Results for O=C(Cc1ccc(Cl)c(Cl)c1)Nc1cccnc1 ?
S-ASM inh: 0%; BCR signal inh: -13%; CCT modulator: 0; TCR activator: 14%; Tb PFK inh-1: 15µM*; Tb PFK KinaseGlo: 3.8µM*; Tb PFK inh-2: 12µM*

What do the screens show for `N#Cc1cc2c(nc1SCC(=O)Nc1ccc(OC(F)(F)F)cc1)C1CCN2CC1`?
BCR signal inh: -9%

Results for CCC1(O)C(=O)OCc2c1cc1n(c2=O)Cc2cc3c(N)cccc3nc2-1 (stereo not drawn) ?
S-ASM inh: 16%; CCT modulator: -2; TCR activator: -2%

Results for Cc1cc(C)c(C)c(S(=O)(=O)N2CCC(C(=O)OCC(=O)N3c4ccccc4NC(=O)C3(C)C)CC2)c1C ?
S-ASM inh: -4%; BCR signal inh: 8%; CCT modulator: 2; TCR activator: 1%; Tb PFK inh-1: inconclusive; Tb PFK KinaseGlo: inconclusive; Tb PFK inh-2: inconclusive

What do the screens show for `O=C(O)C1C2C=CC(C2)C1C(=O)Nc1ccc(Cl)c(Cl)c1` (stereo not drawn)?
S-ASM inh: 1%; BCR signal inh: inconclusive; CCT modulator: 2; TCR activator: 3%; Tb PFK inh-1: 21µM*; Tb PFK KinaseGlo: 18%; Tb PFK inh-2: -13%

How did CCOC(=O)[C@]12Cc3ccccc3[C@H]1N(CCC(=O)OC)C(=O)c1cc(OC)ccc12 do in these assays?
CCT modulator: 0

How did NC[C@H](O)c1ccc(O)c(O)c1 do in these assays?
S-ASM inh: -1%; BCR signal inh: -9%; CCT modulator: -4; TCR activator: -1%; Tb PFK inh-1: 2.1µM*; Tb PFK KinaseGlo: 17%; Tb PFK inh-2: -20%

Results for CCCCn1c(=O)c(C(=O)NCc2ccc(Cl)cc2)c(O)c2ccccc21 ?
S-ASM inh: -6%; BCR signal inh: 0%; CCT modulator: -1; TCR activator: 3%; Tb PFK inh-1: -1%

How did O=C(OCc1ccc(Cl)c(Cl)c1)c1ccc[nH]1 do in these assays?
S-ASM inh: -6%; BCR signal inh: -3%; CCT modulator: 2; TCR activator: -2%; Tb PFK inh-1: inconclusive; Tb PFK KinaseGlo: 24µM*; Tb PFK inh-2: 21µM*

How did O=C(Nc1nc(-c2ccco2)c(-c2ccco2)s1)c1cnccn1 do in these assays?
S-ASM inh: -2%; BCR signal inh: 24%; CCT modulator: 1; TCR activator: 5%; Tb PFK inh-1: 12µM*; Tb PFK KinaseGlo: 1%; Tb PFK inh-2: 0%

How did COc1ccc(C[C@@H]2CN3C(=NC[C@@H]3Cc3ccc(O)cc3)N2C[C@H](C)NC(=O)CCC2CCCCC2)cc1 do in these assays?
S-ASM inh: -3%; BCR signal inh: inconclusive; CCT modulator: 1; TCR activator: -132%; Tb PFK inh-1: -3%

What do the screens show for `COCCCNC(=O)c1cc(=O)n(Cc2ccc(Cl)cc2)c2ccccc12`?
S-ASM inh: -1%; BCR signal inh: 6%; CCT modulator: -3; TCR activator: 0%; Tb PFK inh-1: 11µM*; Tb PFK KinaseGlo: 24µM*; Tb PFK inh-2: inconclusive

Results for CCOC(=O)c1cc2cc(OC)ccc2n1C1CCN(Cc2ccccc2)CC1 ?
CCT modulator: 1

Results for CC(CNc1ccccc1O)C(=O)O (stereo not drawn) ?
S-ASM inh: -2%; BCR signal inh: -1%; CCT modulator: 1; TCR activator: 11%[46.1 µM]; Tb PFK inh-1: 24µM*; Tb PFK KinaseGlo: inconclusive; Tb PFK inh-2: inconclusive

What do the screens show for `COc1cc(C(O)c2nc3ccccc3s2)cc(OC)c1OC` (stereo not drawn)?
S-ASM inh: 4%; BCR signal inh: inconclusive; CCT modulator: -2; TCR activator: -4%; Tb PFK inh-1: -11%

Results for CC(C)(C)C1(CCO)C(=O)NC(=S)NC1=O ?
S-ASM inh: -4%; CCT modulator: 2; TCR activator: 9%

Results for CS(=O)(=O)NNC(=O)C1Cc2c(ccc3ccccc23)O1 (stereo not drawn) ?
S-ASM inh: -2%; BCR signal inh: -12%; CCT modulator: 0; TCR activator: -2%; Tb PFK inh-1: inconclusive; Tb PFK KinaseGlo: -28%; Tb PFK inh-2: inconclusive

Results for Clc1ccc(CSC2=NCCCN2)cc1Cl ?
S-ASM inh: -1%; BCR signal inh: -9%; CCT modulator: -1; TCR activator: 2%; Tb PFK inh-1: 5.4µM*; Tb PFK KinaseGlo: 11µM*; Tb PFK inh-2: 21µM*

Results for O=C(Cc1ccc(Cl)c(Cl)c1)OCC(=O)c1ccc[nH]1 ?
S-ASM inh: -1%; BCR signal inh: 2%; CCT modulator: 2; TCR activator: 1%; Tb PFK inh-1: inconclusive; Tb PFK KinaseGlo: 9.5µM*; Tb PFK inh-2: 19µM*
